Laboratory results reported in PubChem BioAssay AID1159580 (chemical genetic matrix, 2015).
The campaign covered roughly 5,500 compounds. About 2,000 (36%) were called active. Not shown: some 18% with an inconclusive outcome. Rule as the data show it: active = normalized growth mostly below about 0.91 (no sharp cut-off); inconclusive = no clear call, values can overlap the other calls; inactive = mostly above about 0.92. This is one part of the list.

Assay: chemical genetic growth profiling, strain panel (AID 1159580);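 also: tested at 20 µM; growth read once vehicle control cultures reached saturation at 30 °C; 1 = growth at the plate median or of vehicle wells; lower values mean less growth of the strain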
Details: growth OD

Measured: normalized growth

Cc1cc(=O)[nH]c(=S)[nH]1
active: S. cerevisiae deletion strains, locus YNL248C, strain rpa49, stronger effect = lower value 0.872
inactive: S. cerevisiae deletion strains, locus YJR075W, strain HOC1, stronger effect = lower value 1.02 | S. cerevisiae deletion strains, locus YKL009W, strain mrt4, stronger effect = lower value 0.999 | S. cerevisiae deletion strains, locus YKL068W, stronger effect = lower value 1 | S. cerevisiae deletion strains, locus YKL085W, strain MDH1 (second series), stronger effect = lower value 0.977 | S. cerevisiae deletion strains, locus YKL085W, strain MDH1, stronger effect = lower value 0.977 | S. cerevisiae deletion strains, locus YKL160W, strain elf1, stronger effect = lower value 0.974 | S. cerevisiae deletion strains, locus YKL190W, strain CNB1, stronger effect = lower value 1 | S. cerevisiae deletion strains, locus YKR001C, strain vps1, stronger effect = lower value 1.01 | S. cerevisiae deletion strains, locus YKR026C, strain gcn3, stronger effect = lower value 0.992 | S. cerevisiae deletion strains, locus YKR091W, strain srl3, stronger effect = lower value 0.967 | S. cerevisiae deletion strains, locus YLL001W, strain dnm1, stronger effect = lower value 1.01 | S. cerevisiae deletion strains, locus YLL026W, stronger effect = lower value 0.979 | S. cerevisiae deletion strains, locus YLL041C, strain sdh2, stronger effect = lower value 0.978 | S. cerevisiae deletion strains, locus YLR027C, strain aat2, stronger effect = lower value 0.973 | S. cerevisiae deletion strains, locus YLR039C, strain RIC1, stronger effect = lower value 1.03 | S. cerevisiae deletion strains, locus YLR058C, strain SHM2, stronger effect = lower value 1.01 | S. cerevisiae deletion strains, locus YLR102C, strain apc9, stronger effect = lower value 1 | S. cerevisiae deletion strains, locus YLR113W, strain HOG1, stronger effect = lower value 1.03 | S. cerevisiae deletion strains, locus YLR221C, strain rsa3, stronger effect = lower value 0.973 | S. cerevisiae deletion strains, locus YLR258W, strain gsy2, stronger effect = lower value 0.98 | S. cerevisiae deletion strains, locus YLR262C, strain YPT6 (second series), stronger effect = lower value 0.981 | S. cerevisiae deletion strains, locus YLR262C, strain YPT6, stronger effect = lower value 1.07 | S. cerevisiae deletion strains, locus YLR268W, strain sec22, stronger effect = lower value 1.08 | S. cerevisiae deletion strains, locus YLR320W, strain mms22, stronger effect = lower value 0.956 | S. cerevisiae deletion strains, locus YLR330W, strain CHS5, stronger effect = lower value 1.01 | S. cerevisiae deletion strains, locus YLR342W, strain FKS1 (second series), stronger effect = lower value 1 | S. cerevisiae deletion strains, locus YLR342W, strain FKS1, stronger effect = lower value 0.985 | S. cerevisiae deletion strains, locus YLR357W, strain rsc2, stronger effect = lower value 0.944 | S. cerevisiae deletion strains, locus YLR370C, strain arc18, stronger effect = lower value 0.973 | S. cerevisiae deletion strains, locus YLR371W, strain rom2, stronger effect = lower value 1.02 | S. cerevisiae deletion strains, locus YLR384C, strain iki3, stronger effect = lower value 0.989 | S. cerevisiae deletion strains, locus YLR418C, strain cdc73, stronger effect = lower value 1.02 | S. cerevisiae deletion strains, locus YML016C, strain PPZ1, stronger effect = lower value 1.01 | S. cerevisiae deletion strains, locus YML032C, strain rad52, stronger effect = lower value 1.04 | S. cerevisiae deletion strains, locus YML120C, strain ndi1, stronger effect = lower value 0.972 | S. cerevisiae deletion strains, locus YML124C, strain tub3, stronger effect = lower value 1 | S. cerevisiae deletion strains, locus YMR058W, strain fet3, stronger effect = lower value 0.976 | S. cerevisiae deletion strains, locus YMR078C, strain ctf18, stronger effect = lower value 1.01 | S. cerevisiae deletion strains, locus YMR125W, strain sto1, stronger effect = lower value 0.933 | S. cerevisiae deletion strains, locus YMR129W, stronger effect = lower value 0.969 | S. cerevisiae deletion strains, locus YMR205C, strain PFK2, stronger effect = lower value 0.976 | S. cerevisiae deletion strains, locus YMR223W, strain ubp8, stronger effect = lower value 0.989 | S. cerevisiae deletion strains, locus YMR231W, strain pep5, stronger effect = lower value 1 | S. cerevisiae deletion strains, locus YMR263W, strain SAP30, stronger effect = lower value 1.03 | S. cerevisiae deletion strains, locus YMR307W, strain GAS1, stronger effect = lower value 1.05 | S. cerevisiae deletion strains, locus YNL067W, strain RPL9B, stronger effect = lower value 1.02 | S. cerevisiae deletion strains, locus YNL071W, strain lat1, stronger effect = lower value 0.963 | S. cerevisiae deletion strains, locus YNL128W, strain TEP1, stronger effect = lower value 1 | S. cerevisiae deletion strains, locus YNL153C, strain GIM3, stronger effect = lower value 1.03 | S. cerevisiae deletion strains, locus YNL183C, strain NPR1, stronger effect = lower value 0.977 | S. cerevisiae deletion strains, locus YNL209W, strain ssb2, stronger effect = lower value 0.973 | S. cerevisiae deletion strains, locus YNL233W, strain BNI4, stronger effect = lower value 1.02 | S. cerevisiae deletion strains, locus YNL250W, strain rad50, stronger effect = lower value 1.01 | S. cerevisiae deletion strains, locus YNL271C, strain bni1, stronger effect = lower value 1.01 | S. cerevisiae deletion strains, locus YNL298W, strain CLA4, stronger effect = lower value 1.01 | S. cerevisiae deletion strains, locus YNL307C, strain MCK1, stronger effect = lower value 1.01 | S. cerevisiae deletion strains, locus YNL322C, strain KRE1 (second series), stronger effect = lower value 0.969 | S. cerevisiae deletion strains, locus YNL322C, strain KRE1, stronger effect = lower value 1 | S. cerevisiae deletion strains, locus YNR049C, strain mso1, stronger effect = lower value 0.978 | S. cerevisiae deletion strains, locus YNR052C, strain pop2, stronger effect = lower value 1.01 | S. cerevisiae deletion strains, locus YOL006C, strain TOP1, stronger effect = lower value 1.08 | S. cerevisiae deletion strains, locus YOL012C, strain htz1 1.27 | S. cerevisiae deletion strains, locus YOL147C, strain pex11, stronger effect = lower value 1 | S. cerevisiae deletion strains, locus YOR001W, strain rrp6, stronger effect = lower value 0.975 | S. cerevisiae deletion strains, locus YOR061W, strain CKA2, stronger effect = lower value 1.01 | S. cerevisiae deletion strains, locus YOR069W, strain VPS5, stronger effect = lower value 1.01 | S. cerevisiae deletion strains, locus YOR070C, strain gyp1, stronger effect = lower value 0.987 | S. cerevisiae deletion strains, locus YOR080W, strain dia2, stronger effect = lower value 0.965 | S. cerevisiae deletion strains, locus YOR083W, strain WHI5, stronger effect = lower value 0.964 | S. cerevisiae deletion strains, locus YOR106W, strain vam3, stronger effect = lower value 0.999 | S. cerevisiae deletion strains, locus YOR136W, strain idh2, stronger effect = lower value 1 | S. cerevisiae deletion strains, locus YOR144C, strain elg1, stronger effect = lower value 1 | S. cerevisiae deletion strains, locus YOR184W, strain ser1, stronger effect = lower value 1.01 | S. cerevisiae deletion strains, locus YOR231W, strain MKK1, stronger effect = lower value 1.03 | S. cerevisiae deletion strains, locus YOR265W, strain rbl2, stronger effect = lower value 0.98 | S. cerevisiae deletion strains, locus YOR270C, strain vph1, stronger effect = lower value 0.976 | S. cerevisiae deletion strains, locus YOR290C, strain snf2, stronger effect = lower value 0.94 | S. cerevisiae deletion strains, locus YOR316C, strain cot1, stronger effect = lower value 1.01 | S. cerevisiae deletion strains, locus YPL051W, strain arl3, stronger effect = lower value 0.982 | S. cerevisiae deletion strains, locus YPL055C, strain LGE1, stronger effect = lower value 1 | S. cerevisiae deletion strains, locus YPL078C, strain atp4, stronger effect = lower value 0.973 | S. cerevisiae deletion strains, locus YPL106C, strain sse1, stronger effect = lower value 0.919 | S. cerevisiae deletion strains, locus YPL240C, strain hsp82, stronger effect = lower value 0.958 | S. cerevisiae deletion strains, locus YPL241C, strain CIN2, stronger effect = lower value 1.01 | S. cerevisiae deletion strains, locus YPL256C, strain CLN2, stronger effect = lower value 1.12 | S. cerevisiae deletion strains, locus YPR119W, strain clb2, stronger effect = lower value 1 | S. cerevisiae deletion strains, locus YPR141C, strain kar3, stronger effect = lower value 1 | S. cerevisiae deletion strains, locus YPR163C, strain tif3, stronger effect = lower value 1.01 | S. cerevisiae deletion strains, locus YPR167C, strain met16, stronger effect = lower value 1.01 | S. cerevisiae deletion strains, strain wtn01, stronger effect = lower value 1.03 | S. cerevisiae strains, strain wild type, stronger effect = lower value 1.01
